# Compound activity as filed in PubChem.
# SKKanGAS inh: S. pyogenes SKKanGAS growth inhibitors in kanamycin, primary screen, streptokinase expression inhibitor project, SKKanGAS strain, BacTiter-Glo luminescence | inhibition, % at 7.5 µM | 300,000 compounds, 1.3% hits | 6 h;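 active means mean replicate score, as percent of positive control median, at least 50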;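 further: strain carries kanamycin resistance gene driven by streptokinase promoter and grows in 40 µg/ml kanamycin; loss of luminescence reflects streptokinase promoter inhibition or plain growth inhibition; 0% = median of DMSO wells and 100% = positive control at its reference dose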
# TIM10 inh: growth inhibitors of isogenic TIM10 control yeast, primary screen, counter-screen for tim10-1 yeast inhibitor project, luminescence, uHTS. inhibition, % at 10 µM. AID 463195, 2010. S. cerevisiae TIM10 strain growth, BacTiter-Glo luminescence, 24 h. 330,000 compounds, 1.4% hits;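 active means inhibition of 40% or more at the single tested concentration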;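 further: wild-type TIM10 isogenic control strain grown at permissive 25 °C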
# NALP3 yeast inh: NALP3 inflammasome inhibitors in reconstituted yeast, primary screen, luminescence, uHTS. 330,000 compounds, 0.39% hits. Yeast reconstituted NLRP3/ASC/caspase-1, beta-gal luminescence, 24 h. AID 2825, 2010. inhibition, % at 10 µM;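 active means inhibition of 50% or more; inactive means inhibition below 50%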;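 further: plate controls were induced DMSO wells for no effect and uninduced yeast grown without galactose for full effect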
# PfHsp90 yeast 2: growth inhibition of PfHsp90-expressing yeast, primary screen, antimalarial PfHsp90 inhibitor project, S. cerevisiae, BacTiter-Glo luminescence, single point, set 2 | BacTiter-Glo ATP, 48 h; yeast lacking PDR1 and PDR3 efflux regulators | inhibition, % at 9.4 µM | 310,000 compounds, 0.32% hits | AID 504621, 2011;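 active means every replicate shows inhibition above about 80%, whatever the replicate mean, limit read from the data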;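 further: 0% = DMSO neutral controls and 100% = 20 µM radicicol positive controls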
# tim23-1 inh: growth inhibitors of tim23-1 mutant yeast, primary screen, luminescence, uHTS; S. cerevisiae tim23-1 growth, BacTiter-Glo luminescence, 24 h; inhibition, % at 20 µM; 330,000 compounds, 1.3% hits;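 active means growth inhibition of the mutant yeast at or above 50%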;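 further: temperature-sensitive mutant grown at 25 °C; plate controls were DMSO-treated mutant yeast for no effect and medium wells lacking yeast for full effect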
# tim10-1 inh: growth inhibitors of tim10-1 mutant yeast, primary screen, luminescence, uHTS. 330,000 compounds, 2.2% hits. inhibition, % at 20 µM. S. cerevisiae tim10-1 ts strain growth, BacTiter-Glo, 24 h;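 active means inhibition of at least 40%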;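 further: mutant grown at 25 °C; 0% = DMSO wells with yeast and 100% = wells holding no yeast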
# TIM10 conf: growth inhibitors of wild-type TIM10 yeast, confirmation, counter-screen for tim10-1 synthetic lethality project, single concentration, luminescence, S. cerevisiae; shares compounds with TIM10 inh; S. cerevisiae tim10 strain growth, BacTiter-Glo luminescence, 24 h; inhibition, % at 10 µM; 4,600 compounds, 63% hits;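 active means inhibition of yeast growth at or above a set limit in either of two replicates at 10 µM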;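 further: this counterscreen used the strain with wild-type TIM10; 0% = yeast with DMSO and 100% = medium wells lacking yeast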
# tim23-1 confirm: tim23-1 mutant yeast growth inhibitors, confirmation, luminescence, single concentration; 4,400 compounds, 83% hits; inhibition, % at 20 µM; S. cerevisiae tim23-1 growth, BacTiter-Glo luminescence, 24 h; shares compounds with tim23-1 inh;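 active means inhibition above about 39% in either of two replicate wells at 20 µM, limit read from the data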;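 further: temperature-sensitive tim23-1 mutant grown at 25 °C; 0% = DMSO wells with yeast and 100% = medium wells without yeast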
# Active calls of the source: *; nt = not tested or not shown. Only some compounds are listed: those with a hit (about 4.6% of all), similar ones and a draw of the others.
SMILES,SKKanGAS inh,TIM10 inh,NALP3 yeast inh,PfHsp90 yeast 2,tim23-1 inh,tim10-1 inh,TIM10 conf,tim23-1 confirm
Cc1ccc2nc(NC(=O)COC(=O)c3ccccn3)sc2c1,0.8,43.4*,-11.4,nt,58.9*,18.6,26.4,69.8*
Cc1sc(NC(=O)c2ccco2)c(CN2CCN(c3ccc(F)cc3)CC2)c1C,12.8,5.6,25.3,-50.3,-0.3,5.2,nt,nt
Cc1ccc(-n2c(C)cc3c2CC(C)(C)CC3=O)cc1C,4.5,17.0,5.8,-0.1,41.7,31.7,nt,nt
C[C@]12CC[C@H](O)CC1=CCC1C2CC[C@@]2(C)C1CC[C@@H]2NC(=O)[C@@H](N)Cc1ccccc1 (stereo not given in full),nt,54.6*,45.9,40.0,57.7*,34.1,59.6*,55.0*
Oc1c(Br)cc(Br)cc1CNc1ccccn1,15.2,51.3*,45.9,-5.7,67.5*,17.8,20.5,73.7*
N/C(Cc1ccc(Cl)cc1)=N\OC(=O)Cc1ccc([N+](=O)[O-])cc1,1.5,77.3*,39.4,-12.9,55.2*,37.8,-5.9,72.2*
COc1ccc(C(=O)NC(=S)N(C)C2CCCCC2)cc1Br,73.4*,42.2*,27.5,-45.5,54.6*,37.6,13.1,48.5*
COc1cccc2cc(C(=O)Oc3ccccc3)c(=O)oc12,-2.3,0.7,7.8,1.7,9.5,4.6,nt,nt
CCOC(=O)C1CCN(C(=O)c2cc3cc4ccc(OC)cc4nc3o2)CC1,5.8,41.5*,30.1,-9.5,67.7*,34.8,36.9*,67.4*
Cc1ccc(C(=O)CSc2nnc(CNc3ccc(C)cc3C)n2Cc2ccco2)cc1,34.2,19.0,10.3,3.9,9.2,20.0,nt,nt
COc1cc(CC(=O)NCC2CCCCC2)cc(OC)c1OC,-1.2,-1.5,-7.4,-7.3,12.4,17.9,nt,nt
Cc1ncc(CO)c(/C=N/NC(=O)c2ccc(Br)cc2)c1O,3.1,11.1,10.6,nt,2.3,20.4,nt,nt
COc1cccc(OC)c1C(=O)NCCc1ccccc1,2.3,-32.6,-1.8,-3.0,-0.3,-24.7,nt,nt
CNC(=S)N/N=C(\C)c1ccc(C(C)(C)C)cc1,-13.6,48.1*,26.8,2.7,50.0*,30.8,0.1,37.8
COc1ccc(-c2cc(N3CCCC3)n3ncnc3n2)cc1,2.0,19.2,10.6,-25.5,30.6,29.3,nt,nt
Cc1ccc(NC(=O)c2ccccc2)s1,-1.8,57.5*,3.4,nt,54.6*,26.1,37.8*,73.5*
CCOC(=O)c1sc2c(c1C)c(=O)n(Cc1ccccc1)c(=O)n2CCN(C)C,7.4,2.9,21.5,9.2,26.3,34.6,nt,nt
Cc1cccc(NC(=O)CCS(=O)(=O)c2ccc(Cl)cc2)c1,4.2,12.3,3.4,3.7,11.4,3.7,nt,nt
O=Nc1ccc(NOC(=O)c2ccccc2Br)cc1,3.4,61.5*,26.8,3.1,56.6*,20.3,59.9*,72.9*
COc1ccc(C/C(N)=N/OC(=O)c2cccc([N+](=O)[O-])c2)cc1,2.4,72.0*,2.9,-5.1,72.6*,27.0,85.8*,67.6*
O=C(CCC1CCCN(c2ncccn2)C1)NCc1ccc(F)c(F)c1 (stereo not given),1.2,-19.3,0.4,0.2,10.7,17.3,nt,nt
O=C(NCCN1CCCC1)c1ccc(Cl)cc1Cl,-0.9,0.3,8.5,-14.2,5.1,6.9,nt,nt
Cn1c(SCc2ccc(Br)cc2)nnc1-c1cccs1,5.4,56.7*,42.7,-16.6,56.6*,36.7,29.7*,61.4*
CCc1ccc(OCc2ccc(C(=O)OC)o2)cc1,-2.9,-0.9,9.2,-10.2,-2.8,0.4,nt,nt
CSc1ccc(/C=C(\C#N)C(=O)NC2CCCCC2C)cc1 (stereo not given),-7.4,56.0*,1.5,9.2,59.4*,39.2,65.3*,39.2*
SMILES,SKKanGAS inh,TIM10 inh,NALP3 yeast inh,PfHsp90 yeast 2,tim23-1 inh,tim10-1 inh,TIM10 conf,tim23-1 confirm
COc1ccc(C)cc1NC(=O)CN1CCCC1c1ccc2c(c1)OCCCO2 (stereo not given),nt,4.0,-0.5,-5.4,32.6,14.0,nt,nt
CCCCNc1c(-c2cccc(-c3ccc(OC)cc3)c2)nc2cc(C)ccn12,nt,36.4,30.6,-8.0,40.7,5.1,nt,nt
O=C(CSc1nccc(=O)[nH]1)NC1CCCCCC1,nt,-2.9,18.4,14.9,3.6,-8.4,nt,nt
CCc1ccc(CN(C)C(=O)c2cc(COc3ccc(-n4cncn4)cc3)on2)cc1,4.0,55.6*,32.7,7.2,54.1*,25.6,46.1*,52.5*
CN1CCN(c2ccccc2NC(=O)c2ccc(-c3cccc([N+](=O)[O-])c3)o2)CC1,-2.8,nt,nt,-17.4,nt,nt,nt,nt
COc1ccc(C(=O)Nc2ccc3ccccc3c2)c(OC)c1,7.8,57.4*,30.5,17.7,60.5*,17.7,62.0*,80.0*
O=C(N/N=C/c1ccccc1O)c1ccc2c(c1)OCO2,104.7*,50.5*,14.7,3.7,66.8*,30.8,43.1*,74.2*
N/C(Cc1ccc(Cl)cc1Cl)=N\OC(=O)c1ccc(Br)o1,0.9,86.3*,-0.8,97.6*,80.3*,6.7,86.5*,48.4*
CC(=O)c1ccc(OCC(=O)Nc2ccc3c(c2)CCC3)cc1,1.5,-15.6,7.8,-41.8,-11.5,-72.4,nt,nt
O=C(Nc1nccs1)c1ccc2ccccc2c1,22.2,46.4*,46.6,-37.5,53.6*,-27.5,51.5*,62.8*
COc1cc(C2C(C#N)=C(N)Oc3cc4c(cc32)OCO4)cc(OC)c1OC (stereo not given),0.7,-18.7,17.5,-35.9,-6.9,-2.6,nt,nt
CCc1cccc2c(C(=O)CCl)c[nH]c12,nt,42.0*,-20.3,-75.9,53.9*,29.5,27.5,54.0*
CCCNC(=O)c1c(O)c2cccc3c2n(c1=O)CCC3,1.0,nt,nt,15.3,nt,nt,nt,nt
CCCN(C(=O)c1cc(S(=O)(=O)N2CCN(CC)CC2)ccc1Cl)C1CCS(=O)(=O)C1 (stereo not given),nt,nt,nt,9.9,nt,nt,nt,nt
C=C1SC(Nc2c(C)cc(C)cc2C)=NC12CCCCC2,28.2,44.7*,27.3,6.6,64.6*,33.5,39.1*,62.9*
CC(C)OP(=O)(OC(C)C)/C(C=O)=N\Nc1ccc([N+](=O)[O-])cc1,0.9,50.9*,40.9,-18.6,67.2*,38.2,49.9*,67.5*
